According to PubChem BioAssay:
Values without a mark were called inactive. Activity calls are given as the source filed them. Unless noted, no stated cut-off is given here; in the data, active means inhibition above about 33%; inactive means the rest.

How the values were obtained:
[1] = StAR promoter reporter inhibitors, counter-screen for LRH-1 inverse agonist project, cell-based, luminescence, high throughput (AID 651611; in the data active means inhibition above about 28%); details: StAR promoter luciferase reporter counterscreen, at 3.6 µM, hits give high values
[2] = target: Nuclear receptor subfamily 5 group A member 2 (Homo sapiens) (UniProt O00482); assay: NR5A2 activity suppression in reporter cells – cell-based, luminescence, confirmation (AID 651613; in the data active means inhibition above about 42%;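 further: HEK293T cells co-transfected with LRH-1 and StAR promoter luciferase reporter; 0% = vehicle wells and 100% = parental cells lacking receptor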); details: cell-based LRH-1 luciferase reporter, inverse agonism; at 3.6 µM; hits give high values
[3] = target: Steroidogenic factor 1 (Homo sapiens) (UniProt Q13285); assay: inverse agonism at SF1 nuclear receptor – cell-based, luminescence, high throughput, counter-screen for LRH-1 inverse agonist project (AID 651614; in the data active means inhibition above about 44%;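 further: cells cotransfected with StAR promoter reporter and SF1 expression vector; 0% = vehicle on cells with receptor and 100% = vehicle on cells lacking receptor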); details: cell-based SF1 luciferase reporter, at 3.6 µM, hits give high values
[4] = compounds suppressing VP16-driven luciferase signal – cell-based, luminescence, high throughput, counter-screen for LRH-1 inverse agonist project (AID 651615); details: Gal4-VP16 luciferase reporter cells, at 3.6 µM, hits give high values

Sequence of Nuclear receptor subfamily 5 group A member 2 (Homo sapiens) (O00482 whole entry, looked up): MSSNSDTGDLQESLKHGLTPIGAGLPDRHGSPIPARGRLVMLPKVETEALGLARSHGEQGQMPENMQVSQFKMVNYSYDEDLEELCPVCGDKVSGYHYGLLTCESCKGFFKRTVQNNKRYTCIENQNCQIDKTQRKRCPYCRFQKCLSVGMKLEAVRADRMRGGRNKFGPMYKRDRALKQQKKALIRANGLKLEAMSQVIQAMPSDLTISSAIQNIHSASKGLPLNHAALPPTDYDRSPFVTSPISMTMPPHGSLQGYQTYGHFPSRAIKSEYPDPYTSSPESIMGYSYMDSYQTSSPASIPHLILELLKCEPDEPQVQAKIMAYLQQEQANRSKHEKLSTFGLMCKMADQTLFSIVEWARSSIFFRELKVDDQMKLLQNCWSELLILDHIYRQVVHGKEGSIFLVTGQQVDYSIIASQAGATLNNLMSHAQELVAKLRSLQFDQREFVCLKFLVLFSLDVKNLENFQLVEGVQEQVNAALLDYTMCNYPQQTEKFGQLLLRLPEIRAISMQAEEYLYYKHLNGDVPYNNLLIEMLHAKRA
Sequence of Steroidogenic factor 1 (Homo sapiens) (Q13285 whole entry, looked up, the tested form may be a part): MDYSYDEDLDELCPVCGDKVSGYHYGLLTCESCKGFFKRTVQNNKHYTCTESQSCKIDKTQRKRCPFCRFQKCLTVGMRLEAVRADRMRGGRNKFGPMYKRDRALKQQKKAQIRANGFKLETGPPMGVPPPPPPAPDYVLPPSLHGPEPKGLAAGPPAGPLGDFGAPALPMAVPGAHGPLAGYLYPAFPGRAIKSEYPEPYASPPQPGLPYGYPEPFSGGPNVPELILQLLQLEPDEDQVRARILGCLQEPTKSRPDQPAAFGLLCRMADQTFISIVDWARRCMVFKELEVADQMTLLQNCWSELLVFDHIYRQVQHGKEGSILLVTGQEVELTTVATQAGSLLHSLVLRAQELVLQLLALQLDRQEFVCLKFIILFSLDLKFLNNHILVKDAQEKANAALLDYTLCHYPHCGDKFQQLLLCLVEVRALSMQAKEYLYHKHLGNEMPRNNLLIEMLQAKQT

| SMILES | inhibition [1] | inhibition [2] | inhibition [3] | inhibition [4] |
| --- | --- | --- | --- | --- |
| O=C1C=C(NCc2ccco2)C2(CCCCC2)O1 | -2.64% | 43.1% (active) | 46.6% (active) | 10.7% |
| Clc1ccccc1-c1nnc2sc(-c3ccc(Br)o3)nn12 | 5.07% | 43.5% (active) | 54.5% (active) | -2.86% |
| Cc1nnsc1S(=O)c1ccc(Br)cc1 (stereo not given) | 4.11% | 45.4% (active) | 44.9% (active) | 3.37% |
| CCOc1ccc(NC(=O)CSc2nncc(=O)[nH]2)cc1 | 8.36% | 63% (active) | 57.7% (active) | -11.2% |
| CCn1cc(Br)c(C(=O)Nc2ccccc2C(=O)OC)n1 | 7.57% | 47.4% (active) | 46.6% (active) | -5.16% |
| COc1ccc(NC(=O)Cn2c(C)cc(=O)c3ccccc32)cc1 | 0.15% | 64.9% (active) | 53.2% (active) | 35.1% (active) |
| O=C(Nc1ccc(Oc2ccccc2)cc1)c1csc([C@H]2C[C@H](O)[C@@H](CO)O2)n1 | 27.6% | 56.6% (active) | 61.1% (active) | 54.4% (active) |
| CC(=O)Nc1ccc(NC(=O)CSc2nnc(-c3cc4ccccc4o3)n2C)cc1 | -0.36% | 42.7% (active) | 43.9% (active) | -5.84% |
| Cc1ccc2c(c1)Oc1ccc(NC(=O)CCl)cc1C(=O)N2 | 61.7% (active) | 68.3% (active) | 75.6% (active) | 16.8% |
| COc1ccc2c(c1)C1C=CCC1C(c1cc3c(cc1Br)OCO3)N2 (stereo not given) | -3.15% | 37% | 30.1% | -14.3% |
